About 10,000 (3%) of roughly 330,000 compounds were called active.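 The calls were made as follows: active = inhibition of at least 50% at 8 µM in the primary screen; inactive = the rest.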 The list comes from a sample in which actives are over-represented; it also holds similar structures and randomly drawn compounds.

For 85 compounds, inhibition results are on record in PubChem BioAssay AID485346 (Sanford-Burnham Center for Chemical Genomics, 2010).

In this assay the target is Protein Mdm4 (Homo sapiens) + E3 ubiquitin-protein ligase Mdm2 (Homo sapiens) (UniProt O15151+Q00987). Briefly: inhibitors of human Mdm2-MdmX association, primary screen, cell-based, luminescence, split luciferase, SaOS-2, uHTS (AID 485346). To be noted: SaOS-2 split-luciferase Mdm2/MdmX complementation, at 8 µM, active compounds read high.
Chain of Protein Mdm4 (Homo sapiens) + E3 ubiquitin-protein ligase Mdm2 (Homo sapiens) (O15151 whole entry, looked up): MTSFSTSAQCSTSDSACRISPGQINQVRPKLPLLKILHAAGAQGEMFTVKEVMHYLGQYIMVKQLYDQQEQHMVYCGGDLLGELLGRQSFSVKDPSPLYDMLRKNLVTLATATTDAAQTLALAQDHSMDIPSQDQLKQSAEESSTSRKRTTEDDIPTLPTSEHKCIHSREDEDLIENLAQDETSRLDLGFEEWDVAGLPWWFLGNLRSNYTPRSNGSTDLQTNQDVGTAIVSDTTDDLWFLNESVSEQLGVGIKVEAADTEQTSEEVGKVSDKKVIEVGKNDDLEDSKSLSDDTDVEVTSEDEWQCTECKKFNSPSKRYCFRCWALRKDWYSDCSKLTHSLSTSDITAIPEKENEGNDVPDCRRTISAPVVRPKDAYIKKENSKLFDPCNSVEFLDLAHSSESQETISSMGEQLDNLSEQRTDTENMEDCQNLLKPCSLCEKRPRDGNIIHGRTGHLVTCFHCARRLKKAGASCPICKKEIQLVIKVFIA
Chain of Protein Mdm4 (Homo sapiens) + E3 ubiquitin-protein ligase Mdm2 (Homo sapiens) (Q00987 whole entry, looked up): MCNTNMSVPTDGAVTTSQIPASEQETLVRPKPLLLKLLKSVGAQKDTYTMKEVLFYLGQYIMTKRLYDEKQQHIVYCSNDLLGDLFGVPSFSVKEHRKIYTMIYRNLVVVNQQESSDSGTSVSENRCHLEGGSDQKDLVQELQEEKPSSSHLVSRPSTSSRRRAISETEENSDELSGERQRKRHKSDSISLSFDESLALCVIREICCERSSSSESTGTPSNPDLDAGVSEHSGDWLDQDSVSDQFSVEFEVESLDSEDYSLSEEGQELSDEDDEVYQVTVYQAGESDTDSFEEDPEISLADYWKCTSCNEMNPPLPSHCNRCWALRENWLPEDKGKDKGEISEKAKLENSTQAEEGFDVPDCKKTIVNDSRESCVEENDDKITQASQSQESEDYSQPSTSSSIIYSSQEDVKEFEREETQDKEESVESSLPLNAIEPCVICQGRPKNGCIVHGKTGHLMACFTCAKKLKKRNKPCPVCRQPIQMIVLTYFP
Take `COc1ccc(O)c(C(=O)c2cnc3c(c2)c(-c2ccc(F)cc2)c(C#N)c(=O)n3C)c1`: the inhibition is 12.9% (inactive).
Regarding `CC(=NCc1ccco1)c1c(C(F)(F)F)[nH]n(-c2nc3ccccc3s2)c1=O`, the inhibition is 0.099% (inactive).
As for `C=CCn1c(SCC(=O)NC)nnc1C12CC3CC(CC(C3)C1)C2`, the inhibition is 10.2% (inactive).
Next, `O=C(c1ccncc1)N1CCN(S(=O)(=O)c2cccc([N+](=O)[O-])c2)CC1`: -3.71% (inactive); `CNC(=S)N/N=C/c1cn(Cc2ccc(C)cc2)c2ccccc12`: 42.2% (inactive).
With `CCc1ccc(OCC2c3cc(OC)c(OC)cc3CCN2C(C)=O)cc1` (stereo not given), the inhibition was 6.86% (inactive).
Regarding `Cc1ccc(C(=O)/C=C/c2c(C)nn(-c3ccccc3)c2Cl)cc1`, the inhibition was 7.37% (inactive).
Next, `Cn1c(C(=O)NCCCN2CCN(c3cccc(Cl)c3)CC2)cc2c(=O)n(C)c3ccccc3c21`: 76.9% (active); `CCN(CC(=O)Nc1ccc(OC)cc1)C(=O)CSCc1ccc(C)cc1`: 20.5% (inactive); `COc1ccc(S(=O)(=O)N(CC(=O)N/N=C/c2ccccc2C(=O)O)c2ccccc2OC)cc1`: -6.42% (inactive).
Take `O=C(O)CN1C(=O)CC(Cc2ccccc2)C1=O` (stereo not given): the inhibition was 3.44% (inactive).
Next, `Cc1c(NC(=O)CN(C)CC(=O)Nc2ccc(F)c(F)c2F)c(=O)n(-c2ccccc2)n1C`: 7.46% (inactive).
With `CCc1ccccc1NC(=O)c1ccc2snnc2c1`, the inhibition was 25.3% (inactive).
Next, `CCOC(=O)N1CCN(C(=O)c2ccc3c(c2)N(Cc2ccc(C)cc2)CCS3)CC1`: 6.09% (inactive); `Cc1ccc(S(=O)(=O)N(C)C)cc1NC(=O)/C=C/c1cccs1`: 30.7% (inactive); `CC(NC(=O)c1cccc(S(=O)(=O)N2CCc3ccccc3C2)c1)c1ccco1` (stereo not given): 3.48% (inactive).
Next, `Cn1c(CC(=O)NNC(=O)c2ccccc2F)nc2ccccc21`: 8.1% (inactive); `CC(OC(=O)CNC(=O)c1ccc(Cl)c([N+](=O)[O-])c1)C(=O)NCc1ccco1` (stereo not given): 27.3% (inactive).
In the case of `N#Cc1ccc(C(=O)Nc2nc(-c3cccs3)c(C(=O)C(F)(F)F)s2)cc1` it was 83.2% (active).
On to `CC(C)(C)OC(=O)C1=C(CO)CS[C@@H]2[C@H](NC(=O)Cc3ccccc3)C(=O)N12`, for which the inhibition was 1.66% (inactive).
On to `COC(=O)c1cc(OCC(=O)NC2CCCc3ccccc32)cc(C(=O)OC)c1` (stereo not given), for which the inhibition was 1.41% (inactive).
Next, `CN(C)c1nc2n(c(=O)n1)CCO2`: -0.85% (inactive); `CCC(C)NC(=O)c1cc(Cl)ccc1OC` (stereo not given): 2.55% (inactive); `C=CCOC(=O)C1=C[C@H](c2ccc(Br)cc2)C[C@H](OCCCCO)O1`: 25.6% (inactive).
`O=C(COc1ccccc1O)NC1CCCC1`: the inhibition is 7.91% (inactive).
In the case of `CC(C)Oc1ccc(CCC(=O)NNC(=S)NCc2ccccc2)cc1`, the inhibition was -12.8% (inactive).
Turning to `COc1ccc(NC(=O)CSCc2ccc([N+](=O)[O-])cc2)cc1OC`, the inhibition is 22.2% (inactive).
In the case of `COC(=O)CN1C(=O)[C@H]2[C@@H](/C=C/c3ccccc3)N3C(=O)CN(CC4CC4)C(=O)[C@@]3(Cc3ccccc3)[C@H]2C1=O` it was -8.09% (inactive); in that of `CCCCn1ccnc1C(=O)c1cccc(S(=O)(=O)N2c3ccccc3CC2C)c1` (stereo not given), 55.3% (active); in that of `COCCN(C(=O)C(C)C)c1nnc(-c2ccc(C(C)(C)C)cc2)s1`, -22.5% (inactive).
In the case of `O=C(/C=C/c1ccc(Cl)cc1)Nc1ccc(Br)cn1` it was 77.5% (active); in that of `Cc1ccc(-c2csc(NC(=O)Cn3[nH]c(=O)c4ccccc4c3=O)n2)cc1`, 31.2% (inactive).
Next, `COc1ccccc1NC(=O)C1CCN(C(=O)c2ccc(C(C)(C)C)cc2)CC1`: 28.8% (inactive); `C=CCC[C@@H](Cc1ccc(F)cc1)C(=O)OC[C@H](Cc1c[nH]c2ccccc12)NC(=O)[C@@H](CC=C)CC(=O)N(CCO)Cc1ccccc1`: 87.5% (active).
In the case of `COc1ccc(C(=O)COC(=O)c2nn(C)c(=O)c3ccccc23)c(OC)c1`, the inhibition was 3.83% (inactive).
Next, `CC1(C)CC(=O)C=C(c2cccc3c2Oc2ccccc2S3)C1`: 2.33% (inactive).
For the compound `CCOC(=O)Cc1csc(SCC(=O)Nc2ccc(C)cc2F)n1`, the inhibition is 7.22% (inactive).
For `Cc1ccc(-c2nn(C(C)(C)C)c3ncnc(N)c23)cc1`, the inhibition is 79% (active).
In the case of `O=C(CN1C(=O)CCS(=O)(=O)c2ccccc21)NCc1ccc(F)cc1` it was 13.2% (inactive).
On to `CNC[C@H](CC1CCCCC1)NC[C@H](NCCC1CCCC1)[C@H](C)O`, for which the inhibition is 99.7% (active).
Next, `N#C/C(=C\c1ccccc1)c1n[nH]c(Cn2cncn2)n1`: -1.38% (inactive); `COc1cc(/C=C2/SC(=S)N(Cc3ccccc3)C2=O)cc(OC)c1O`: 11.8% (inactive).
Consider `O=C(COC(=O)c1ccccc1)c1ccc2c(c1)OCCO2`, for which the inhibition was 35.8% (inactive).
In the case of `C=CCNc1cnn(-c2ccc(C)cc2)c(=O)c1Cl` it was -8.88% (inactive).
Next, `Cc1ccc(-c2nnn(CC(=O)N(Cc3ccco3)C(C(=O)NC(C)(C)C)c3ccncc3)n2)o1` (stereo not given): -5.12% (inactive); `Cc1ccc(S(=O)(=O)N2CCCCC2)cc1C(=O)N1CCN(CCO)CC1`: 18.6% (inactive).
Next, `FC(F)(F)c1nnc2c3ccccc3c(Cl)nn12`: 64.4% (active); `Cc1cc(C(=O)COC(=O)CCCN2C(=O)c3ccccc3C2=O)c(C)n1C`: 6.08% (inactive); `O=C1CN(C(=O)c2cc(F)cc(F)c2)c2ccccc2N1`: 21% (inactive).
As to `Cc1ccnc(SCC(=O)Nc2cccc(S(=O)(=O)N3CCOCC3)c2)n1`, the inhibition was 15.8% (inactive).
Next, `COc1ccccc1/C=N\Nc1cc(C)nc(-n2nc(C)cc2C)n1`: 57.4% (active); `Cc1ccccc1C(OCCN(C)C)C1CCCCC1` (stereo not given): 25.8% (inactive); `CCN(CC(=O)Nc1c(F)cccc1F)C(=O)c1ccc(-c2ccccc2)cc1`: -3.86% (inactive).
In the case of `CC1=NN(c2cccc(Cl)c2)C(=O)C12CC(C)=C(C)CS2` (stereo not given) it was 6.51% (inactive); in that of `C#CCOCCOCCOCCNc1nc(N2CCN(C(=O)CCCCCCCCCCNC(=O)[C@H](CCCCN)n3cc(C)nn3)CC2)nc(N2CCN(C(=O)CCCCCCCCCCNC(=O)[C@H](CO)n3cc(CCCSC)nn3)CC2)n1`, 52.3% (active); in that of `O=C(NNC(=O)C(O)c1ccccc1)NC1CCCCC1` (stereo not given), 16.7% (inactive).
With `O=C(CSc1nnc(CNC(=O)c2ccc(F)cc2)o1)Nc1ccc2c(c1)OCO2`, the inhibition was 5.86% (inactive).
On to `COc1ccc(-c2cc3ncccc3cn2)cc1`, for which the inhibition was -99.3% (inactive).
`CC(C)OCCCNC(=O)CN1C(=O)/C(=C/c2ccccc2F)Oc2ccccc21`: the inhibition was 13.4% (inactive).
In the case of `Cc1cc(C)n(-c2ccc(C(=O)O)cc2[N+](=O)[O-])n1` it was -9.75% (inactive); in that of `CC(OC(=O)c1cc2ccccc2o1)C(=O)Nc1ccc(N2CCOCC2)cc1` (stereo not given), 11.3% (inactive); in that of `O=C(CCl)Nc1cccc(CP(=O)(c2ccccc2)c2ccccc2)c1`, 96.3% (active).
In the case of `O=C(N/N=C\c1cc2c(cc1Cl)OCO2)c1ccc(Br)s1`, the inhibition was 87.3% (active).
On to `CCN(CC)c1ccc(/C=N/Nc2nc(C)cc(C)n2)c(O)c1`, for which the inhibition was 72.9% (active).
Regarding `NC(=O)c1sc2nc3c(c(-c4ccccc4)c2c1N)CCC3`, the inhibition is 57.3% (active).
Next, `Cc1nnc(SC(C(=O)Nc2cc(Cl)cc(Cl)c2)c2ccccc2)[nH]c1=O` (stereo not given): -11% (inactive); `COCCCNC(=O)CN1CCN(Cc2ccccc2Cl)C1=O`: -6.08% (inactive); `CCCc1cc(=O)[nH]c(SCC(=O)OCc2ccccc2)n1`: 18.4% (inactive).
In the case of `COc1cc(C2C(C#N)=C(N)Oc3n[nH]c(-c4ccccn4)c32)cc(OC)c1OC` (stereo not given), the inhibition was 1.17% (inactive).
In the case of `Cc1cccc(NC(=O)N2CCCCCC2)c1C` it was 23.2% (inactive); in that of `CC(C)(C)Cc1nnc(NC(=O)c2cc(-c3ccccc3)nc3ccccc23)s1`, -22% (inactive).
As for `COc1cc(/C=N/NC(=O)c2ccoc2C)ccc1OCCN1CCCCC1`, the inhibition is 7.93% (inactive).
Take `c1coc(CNc2ncnc3ccccc23)c1`: the inhibition is -3.14% (inactive).
On to `Cc1ccc(-c2nc(-c3ccncc3)no2)c(C)c1`, for which the inhibition is -116% (inactive).
For `CCOc1cc(N2CCOCC2)c(OCC)cc1NC(=O)c1cc(C)nc2ccccc12`, the inhibition is -16.5% (inactive).
Regarding `CCc1nnc(NC(=O)CCC(=O)N2CCN(c3cc(C)ccc3C)CC2)s1`, the inhibition is 13.7% (inactive).
In the case of `Cc1c(NC(=O)CCC2CCCCC2)cc(C(=O)N2CCOCC2)cc1[N+](=O)[O-]` it was -15.2% (inactive).
In the case of `CC(C)(C)Nc1nc(-c2ccccn2)nc2ccccc12` it was 87.5% (active).
Turning to `Cc1cccc(C)c1NC1=NC(=S)N(c2ccc(N(C)C)cc2)C1(C)C`, the inhibition was 13.2% (inactive).
Next, `Cc1ccnc(NC(=O)C2CCN(S(=O)(=O)c3c(C)c(C)cc(C)c3C)CC2)c1`: 84.8% (active); `COc1ccc(S(=O)(=O)Nc2ccc3cn[nH]c3c2)cc1[N+](=O)[O-]`: 0.751% (inactive); `CCn1nccc1C(=O)Nc1ccc(Cl)c(Cl)c1`: 28.3% (inactive).
In the case of `Nc1cc(N2CCCCCC2)c2nonc2c1[N+](=O)[O-]` it was 25.5% (inactive); in that of `CN(C)CCCn1c(=O)n(Cc2ccccc2)c(=O)c2c3c(sc21)CCCCC3`, 61.8% (active).
Next, `CCOP(=O)(OCC)C(Nc1cccc(C)c1)c1ccc(F)cc1` (stereo not given): -2.51% (inactive).
